Consider seven sequences from article PMC7862700, “An all-to-all approach to the identification of sequence-specific readers for epigenetic DNA modifications on cytosine”.

Common to all, as to assay: DAPPL (digital affinity profiling via proximity ligation, sequencing); 10 mM Tris-HCl pH 7.5, 50 mM NaCl, 1 mM DTT, 4% glycerol, room temperature, 30 min; GST-TFs on glutathione beads, 16-mer random dsDNA library, 0.1% formaldehyde crosslink after washing; high values mean tight binding
Common to all, as to conditions: protein: recombinant; tags: N-terminal GST; dsDNA, one strand shown

In one test the target is T1, FLI1 (Homo sapiens, UniProt Q01543 1-452).
T1 sequence: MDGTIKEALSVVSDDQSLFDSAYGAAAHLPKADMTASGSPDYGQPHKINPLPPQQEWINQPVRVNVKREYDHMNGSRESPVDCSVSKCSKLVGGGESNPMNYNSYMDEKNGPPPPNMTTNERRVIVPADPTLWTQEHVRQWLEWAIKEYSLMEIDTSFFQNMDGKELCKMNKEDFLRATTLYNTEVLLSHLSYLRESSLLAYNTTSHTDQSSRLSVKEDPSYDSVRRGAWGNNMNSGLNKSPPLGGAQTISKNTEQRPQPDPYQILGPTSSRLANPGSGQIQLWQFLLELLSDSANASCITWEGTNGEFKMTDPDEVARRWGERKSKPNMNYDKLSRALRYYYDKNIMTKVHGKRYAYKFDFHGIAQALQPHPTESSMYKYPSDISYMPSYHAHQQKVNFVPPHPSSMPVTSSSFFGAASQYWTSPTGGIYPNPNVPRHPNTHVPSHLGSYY
An outline of the steps: (§1)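 Human transcription factors fused to GST were expressed in yeast, captured on glutathione beads, given DNA barcodes and pooled with a GST-only negative control. Pools were incubated with 200 nmole of a 16-mer random double-stranded DNA library in Tris/NaCl/DTT/glycerol buffer at room temperature for 30 min. They were then washed, crosslinked with 0.1% formaldehyde, proximity-ligated (BsaI/T4 ligase, 1 h, 37 °C), PCR-amplified and sequenced on an Illumina NextSeq500. Binding signal is each 6-mer's read frequency for a factor divided by its frequency for the GST control.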

The target in the next test is T2, ELK1 (Homo sapiens, UniProt P19419 1-428).
T2 sequence: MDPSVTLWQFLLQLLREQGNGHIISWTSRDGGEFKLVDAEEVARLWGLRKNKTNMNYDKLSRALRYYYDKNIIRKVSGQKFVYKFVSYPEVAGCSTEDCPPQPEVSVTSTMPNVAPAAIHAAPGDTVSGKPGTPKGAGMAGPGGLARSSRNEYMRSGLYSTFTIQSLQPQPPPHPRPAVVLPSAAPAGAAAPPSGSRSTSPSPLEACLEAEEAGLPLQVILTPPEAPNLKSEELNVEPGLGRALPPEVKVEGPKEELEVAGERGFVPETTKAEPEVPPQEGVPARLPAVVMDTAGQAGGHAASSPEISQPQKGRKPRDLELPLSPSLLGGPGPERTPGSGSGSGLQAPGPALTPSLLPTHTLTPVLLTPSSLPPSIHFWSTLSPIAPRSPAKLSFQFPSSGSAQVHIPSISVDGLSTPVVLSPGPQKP
In a few lines:
as §1

A further test has as its target T3, GABPA (Homo sapiens, UniProt Q06546 1-454).
T3 sequence: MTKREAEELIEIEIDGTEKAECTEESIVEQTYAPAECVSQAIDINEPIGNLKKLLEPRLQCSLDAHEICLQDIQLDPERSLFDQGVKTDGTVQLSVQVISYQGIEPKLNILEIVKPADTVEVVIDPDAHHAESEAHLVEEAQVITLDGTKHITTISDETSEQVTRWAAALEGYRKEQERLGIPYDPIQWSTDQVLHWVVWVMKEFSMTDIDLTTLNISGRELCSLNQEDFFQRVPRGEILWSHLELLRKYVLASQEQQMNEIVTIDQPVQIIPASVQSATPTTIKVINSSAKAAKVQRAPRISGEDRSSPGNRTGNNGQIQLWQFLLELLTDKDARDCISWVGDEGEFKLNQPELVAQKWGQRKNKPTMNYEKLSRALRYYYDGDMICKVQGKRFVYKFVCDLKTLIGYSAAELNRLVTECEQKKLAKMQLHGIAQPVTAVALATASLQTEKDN
In a few lines: as §1

In a further test the target is T4, ERG (Homo sapiens, UniProt P11308 1-479).
T4 sequence: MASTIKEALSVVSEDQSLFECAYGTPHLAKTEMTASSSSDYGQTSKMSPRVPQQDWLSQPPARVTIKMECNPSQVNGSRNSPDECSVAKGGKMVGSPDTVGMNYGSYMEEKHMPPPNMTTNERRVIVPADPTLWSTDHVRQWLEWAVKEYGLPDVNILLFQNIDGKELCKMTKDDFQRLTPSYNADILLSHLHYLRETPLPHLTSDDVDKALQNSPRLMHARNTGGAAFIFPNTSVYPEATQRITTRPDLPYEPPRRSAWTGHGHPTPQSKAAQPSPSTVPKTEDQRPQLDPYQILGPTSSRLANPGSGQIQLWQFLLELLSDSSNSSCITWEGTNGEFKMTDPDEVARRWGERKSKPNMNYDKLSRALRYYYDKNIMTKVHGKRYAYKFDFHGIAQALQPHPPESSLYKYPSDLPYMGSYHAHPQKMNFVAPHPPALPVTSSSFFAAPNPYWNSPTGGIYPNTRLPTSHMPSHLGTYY
An outline of the steps:
as §1

A further test deals with ELF1 (Homo sapiens, UniProt P32519 1-619). An outline of the steps: as §1
ELF1, sequence (P32519 whole entry): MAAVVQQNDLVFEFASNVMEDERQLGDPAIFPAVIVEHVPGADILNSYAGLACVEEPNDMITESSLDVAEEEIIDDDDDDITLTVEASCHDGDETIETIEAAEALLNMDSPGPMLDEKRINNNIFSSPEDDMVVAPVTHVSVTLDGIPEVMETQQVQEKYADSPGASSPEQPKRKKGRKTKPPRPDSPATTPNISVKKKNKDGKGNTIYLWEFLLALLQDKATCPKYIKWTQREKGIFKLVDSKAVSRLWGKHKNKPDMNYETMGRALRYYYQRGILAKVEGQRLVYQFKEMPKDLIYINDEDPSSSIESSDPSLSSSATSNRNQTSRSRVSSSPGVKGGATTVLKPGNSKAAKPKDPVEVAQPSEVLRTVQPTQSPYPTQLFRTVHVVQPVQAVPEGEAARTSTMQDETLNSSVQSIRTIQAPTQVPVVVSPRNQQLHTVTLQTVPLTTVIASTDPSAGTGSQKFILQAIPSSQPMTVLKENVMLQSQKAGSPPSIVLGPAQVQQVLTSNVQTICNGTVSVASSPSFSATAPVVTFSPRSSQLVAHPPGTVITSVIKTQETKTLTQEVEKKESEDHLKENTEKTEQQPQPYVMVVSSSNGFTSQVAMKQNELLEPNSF
The next test deals with T5, EHF (Homo sapiens, UniProt Q9NZC4 1-300).
T5 sequence: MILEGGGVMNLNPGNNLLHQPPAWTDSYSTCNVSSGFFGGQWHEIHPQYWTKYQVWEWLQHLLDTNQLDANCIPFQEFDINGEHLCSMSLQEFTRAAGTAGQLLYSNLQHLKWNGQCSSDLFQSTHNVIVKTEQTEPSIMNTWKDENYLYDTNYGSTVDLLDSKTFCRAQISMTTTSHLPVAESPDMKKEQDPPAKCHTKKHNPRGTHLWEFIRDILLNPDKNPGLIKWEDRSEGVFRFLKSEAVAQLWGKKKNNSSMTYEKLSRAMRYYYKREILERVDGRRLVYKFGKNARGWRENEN
In a few lines: as §1

The target in another test is SPI1 (Homo sapiens, UniProt P17947 1-270). An outline of the steps:
as §1

The next test addresses SPIB (Homo sapiens, UniProt Q01892 1-262). An outline of the steps:
as §1

The target of a further test is T6, ELK3 (Homo sapiens, UniProt P41970 1-407).
T6 sequence: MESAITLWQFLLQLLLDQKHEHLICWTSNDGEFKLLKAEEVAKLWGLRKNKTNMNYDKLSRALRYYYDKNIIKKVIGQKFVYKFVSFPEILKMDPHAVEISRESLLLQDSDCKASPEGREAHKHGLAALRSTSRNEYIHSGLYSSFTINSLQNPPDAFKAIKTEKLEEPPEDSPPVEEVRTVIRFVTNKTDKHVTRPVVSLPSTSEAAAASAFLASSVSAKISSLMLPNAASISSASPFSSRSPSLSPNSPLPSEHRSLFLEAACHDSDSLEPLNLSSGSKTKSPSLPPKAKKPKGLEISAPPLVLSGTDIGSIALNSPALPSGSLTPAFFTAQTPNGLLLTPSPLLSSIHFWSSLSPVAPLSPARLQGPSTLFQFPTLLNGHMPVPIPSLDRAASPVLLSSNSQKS
An outline of the steps: as §1

SPIB, sequence (Q01892 whole entry): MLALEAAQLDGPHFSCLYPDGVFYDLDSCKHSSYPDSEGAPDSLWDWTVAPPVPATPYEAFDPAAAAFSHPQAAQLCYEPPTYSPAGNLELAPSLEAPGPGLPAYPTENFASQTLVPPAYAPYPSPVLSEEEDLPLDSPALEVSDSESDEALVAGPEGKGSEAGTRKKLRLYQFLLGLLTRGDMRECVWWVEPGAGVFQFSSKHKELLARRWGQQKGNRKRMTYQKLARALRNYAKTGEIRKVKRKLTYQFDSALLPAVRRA

With TACTAG, the binding signal in the test with FLI1 was 1.09 fold enrichment (6-mer frequency, TF over GST control); with ELK1 it was 1.09 fold enrichment (6-mer frequency, TF over GST control); with GABPA it was 1.07 fold enrichment (6-mer frequency, TF over GST control); with ERG, 1.06 fold enrichment (6-mer frequency, TF over GST control); with ELF1 it was 1.11 fold enrichment (6-mer frequency, TF over GST control); in the test with EHF, 1.09 fold enrichment (6-mer frequency, TF over GST control). The binding signal in the test with SPI1 was 1 fold enrichment (6-mer frequency, TF over GST control); with SPIB, 1 fold enrichment (6-mer frequency, TF over GST control); with ELK3 it was 1.05 fold enrichment (6-mer frequency, TF over GST control).

TTGTCC: the binding signal with FLI1 is 1.47 fold enrichment (6-mer frequency, TF over GST control); in the test with ELK1, 1.32 fold enrichment (6-mer frequency, TF over GST control); with GABPA, 1.41 fold enrichment (6-mer frequency, TF over GST control); with ERG it was 1.4 fold enrichment (6-mer frequency, TF over GST control); with ELF1 it was 1.3 fold enrichment (6-mer frequency, TF over GST control); in the test with EHF, 1.31 fold enrichment (6-mer frequency, TF over GST control). Moreover, the binding signal with SPI1 is 1.17 fold enrichment (6-mer frequency, TF over GST control); with SPIB it was 1.34 fold enrichment (6-mer frequency, TF over GST control); in the test with ELK3, 1.43 fold enrichment (6-mer frequency, TF over GST control).

ATAAAG: the binding signal in the test with FLI1 is 1.01 fold enrichment (6-mer frequency, TF over GST control); with ELK1, 1.01 fold enrichment (6-mer frequency, TF over GST control); with GABPA, 1.05 fold enrichment (6-mer frequency, TF over GST control); with ERG it was 1.12 fold enrichment (6-mer frequency, TF over GST control); with ELF1, 1.06 fold enrichment (6-mer frequency, TF over GST control); in the test with EHF it was 1.11 fold enrichment (6-mer frequency, TF over GST control). For the same sequence, the binding signal was 1.21 fold enrichment (6-mer frequency, TF over GST control) with SPI1; 1.1 fold enrichment (6-mer frequency, TF over GST control) with SPIB; 1.12 fold enrichment (6-mer frequency, TF over GST control) with ELK3.

For TGGACA, the binding signal is 1.06 fold enrichment (6-mer frequency, TF over GST control) in the test with FLI1; 1.07 fold enrichment (6-mer frequency, TF over GST control) with ELK1; 1.11 fold enrichment (6-mer frequency, TF over GST control) with GABPA; 1.05 fold enrichment (6-mer frequency, TF over GST control) with ERG; 1.15 fold enrichment (6-mer frequency, TF over GST control) with ELF1; 1.05 fold enrichment (6-mer frequency, TF over GST control) with EHF. In addition, the binding signal in the test with SPI1 is 1.03 fold enrichment (6-mer frequency, TF over GST control); in the test with SPIB it was 1.08 fold enrichment (6-mer frequency, TF over GST control); with ELK3, 1.07 fold enrichment (6-mer frequency, TF over GST control).

Turning to TAAATA, the binding signal with FLI1 was 1.23 fold enrichment (6-mer frequency, TF over GST control); with ELK1, 1.18 fold enrichment (6-mer frequency, TF over GST control); with GABPA, 1.21 fold enrichment (6-mer frequency, TF over GST control); with ERG it was 1.2 fold enrichment (6-mer frequency, TF over GST control); with ELF1 it was 1.21 fold enrichment (6-mer frequency, TF over GST control); with EHF, 1.23 fold enrichment (6-mer frequency, TF over GST control). The binding signal with SPI1 is 1.29 fold enrichment (6-mer frequency, TF over GST control); with SPIB it was 1.35 fold enrichment (6-mer frequency, TF over GST control); with ELK3, 1.33 fold enrichment (6-mer frequency, TF over GST control).

For AAGAAC, the binding signal with FLI1 was 1.13 fold enrichment (6-mer frequency, TF over GST control); in the test with ELK1, 1.18 fold enrichment (6-mer frequency, TF over GST control); with GABPA, 1.15 fold enrichment (6-mer frequency, TF over GST control); with ERG it was 1.22 fold enrichment (6-mer frequency, TF over GST control); with ELF1, 1.17 fold enrichment (6-mer frequency, TF over GST control); with EHF, 1.24 fold enrichment (6-mer frequency, TF over GST control). Besides, the binding signal with SPI1 is 1.14 fold enrichment (6-mer frequency, TF over GST control); with SPIB, 1.05 fold enrichment (6-mer frequency, TF over GST control); with ELK3 it was 1.24 fold enrichment (6-mer frequency, TF over GST control).

On to ATGTCC, for which the binding signal in the test with FLI1 is 1.56 fold enrichment (6-mer frequency, TF over GST control); with ELK1 it was 1.53 fold enrichment (6-mer frequency, TF over GST control); with GABPA it was 1.54 fold enrichment (6-mer frequency, TF over GST control); with ERG, 1.75 fold enrichment (6-mer frequency, TF over GST control); in the test with ELF1, 1.58 fold enrichment (6-mer frequency, TF over GST control); with EHF, 1.54 fold enrichment (6-mer frequency, TF over GST control). Also, the binding signal was 1.35 fold enrichment (6-mer frequency, TF over GST control) with SPI1; 1.55 fold enrichment (6-mer frequency, TF over GST control) with SPIB; 1.75 fold enrichment (6-mer frequency, TF over GST control) with ELK3.
